Measurements published in PubChem BioAssay (EPA / NIEHS).
Activity calls are given as the source filed them. Rule for the calls: active = hit-call score of the fitted dose curve at least 0.9, where 1 is the maximum; inactive = score below 0.9.

Tests used:
Conditions in all cases: mRNA level, 48 h; actives raise or lower the signal
[1] = read-out: Peroxisomal acyl-coenzyme A oxidase 1 (ACOX1) gene, ACOX1 (gene 51); test: LTEA_HepaRG_ACOX1: Life Technologies and Expression Analysis (LTEA) Assay for Peroxisomal acyl-coenzyme A oxidase 1 (ACOX1) gene using HepaRG (AID 2283467)
In short: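 ACOX1 transcript levels were quantified by TaqMan qRT-PCR against three housekeeping genes after 48 h chemical exposure of differentiated human HepaRG cells. Exposure used eight half-log steps topping at 100 uM, 0.5% DMSO vehicle, in duplicate. Bidirectional curve fits were made relative to DMSO.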

[2] = read-out: Alkaline Phosphatase, Placental (ALPP) gene, ALPP (gene 250); test: LTEA_HepaRG_ALPP: Life Technologies and Expression Analysis (LTEA) Assay for Alkaline Phosphatase, Placental (ALPP) gene using HepaRG (AID 2283468);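 for AC50: differentiated human HepaRG liver cells in serum-free induction medium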
In short: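 ALPP transcript level, measured by qRT-PCR and normalized to three housekeeping genes (ACTB, GAPDH, POLR2A), after 48 h dosing of differentiated HepaRG in serum-free induction medium. Top concentration 100 uM with half-log dilutions (8 points, 0.5% DMSO, duplicates); bidirectional fitting relative to DMSO.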

[3] = read-out: Bcl-2 (BAD) gene, BAD (gene 572); test: LTEA_HepaRG_BAD: Life Technologies and Expression Analysis (LTEA) Assay for Bcl-2 (BAD) gene using HepaRG (AID 2283469)
In short: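 Read-out: qRT-PCR of BAD mRNA, normalized to three housekeeping genes. Human HepaRG cultures got 48 h chemical exposure in 0.5% DMSO, duplicate eight-point half-log series topping at 100 uM. Gain or loss of signal fitted versus DMSO vehicle.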

[4] = read-out: Bcl-2 (BAX) gene, BAX (gene 581); test: LTEA_HepaRG_BAX: Life Technologies and Expression Analysis (LTEA) Assay for Bcl-2 (BAX) gene using HepaRG (AID 2283470)
In short: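 Human HepaRG cells treated in duplicate for 48 h across eight concentrations (max 100 uM, 0.5% DMSO); BAX expression measured by qRT-PCR.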

[5] = read-out: adenosine kinase (ADK) gene, ADK (gene 132); test: LTEA_HepaRG_ADK: Life Technologies and Expression Analysis (LTEA) Assay for adenosine kinase (ADK) gene using HepaRG (AID 2283471)
In short: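 Differentiated HepaRG cells dosed 48 h in serum-free induction medium, 0.5% DMSO vehicle, eight half-log concentrations from 100 uM, in duplicate. ADK mRNA by TaqMan qRT-PCR normalised to ACTB, GAPDH, POLR2A; bidirectional fit versus DMSO.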

[6] = read-out: Alpha-fetoprotein (AFP) gene, AFP (gene 174); test: LTEA_HepaRG_AFP: Life Technologies and Expression Analysis (LTEA) Assay for Alpha-fetoprotein (AFP) gene using HepaRG (AID 2283472)
In short: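 Measures AFP mRNA change in HepaRG after 48 h chemical exposure (8 half-log concentrations, highest 100 uM, 0.5% DMSO). Fold change relative to DMSO, fitted in both directions.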

BCL2L11 (gene 10018) = test: LTEA_HepaRG_BCL2L11: Life Technologies and Expression Analysis (LTEA) Assay for Bcl-2 (BCL2L11) gene using HepaRG (AID 2283473)
In short: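 BCL2L11 transcript levels are measured by Fluidigm qRT-PCR, normalized to three housekeeping genes. HepaRG cultures were plated 48 h, then treated 48 h with test chemical (top 100 uM, half-log, 0.5% DMSO vehicle); curves were fitted bidirectionally against DMSO.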

[7] = read-out: Apoptosis regulator Bcl-2 (Homo sapiens) (UniProt P10415); test: LTEA_HepaRG_BCL2: Life Technologies and Expression Analysis (LTEA) Assay for Bcl-2 gene using HepaRG (AID 2283475)
In short: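 Each chemical was tested in duplicate on HepaRG cultures held in serum-free induction medium for 48 h, highest concentration 100 uM with half-log dilutions. Transcript levels came from multiplexed qRT-PCR, normalised to housekeeping genes; activity was scored in either direction relative to DMSO.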

[8] = read-out: Bcl-2 (BID) gene, BID (gene 637); test: LTEA_HepaRG_BID: Life Technologies and Expression Analysis (LTEA) Assay for Bcl-2 (BID) gene using HepaRG (AID 2283476)
In short: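 Assay used HepaRG hepatic cells treated 48 h in serum-free medium with half-log dilutions from 100 uM. Endpoint: BID mRNA, qRT-PCR, normalized to ACTB/GAPDH/POLR2A.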

Caspase-3 (Homo sapiens) = Caspase-3 (Homo sapiens) (UniProt P42574); test: LTEA_HepaRG_CASP3: Life Technologies and Expression Analysis (LTEA) Assay for cysteine-aspartic acid protease (CASP3) using HepaRG (AID 2283477)
Caspase-3 (Homo sapiens), sequence (P42574 whole entry, looked up): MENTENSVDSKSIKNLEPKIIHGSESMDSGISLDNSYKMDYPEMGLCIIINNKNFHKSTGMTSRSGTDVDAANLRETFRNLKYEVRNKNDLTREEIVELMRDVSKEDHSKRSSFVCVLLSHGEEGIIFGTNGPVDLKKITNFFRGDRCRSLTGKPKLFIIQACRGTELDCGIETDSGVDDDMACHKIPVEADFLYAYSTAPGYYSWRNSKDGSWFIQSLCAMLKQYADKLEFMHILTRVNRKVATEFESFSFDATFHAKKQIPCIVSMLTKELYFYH
In short: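 Expression of CASP3 was quantified by TaqMan qRT-PCR against three housekeeping genes (ACTB, GAPDH, POLR2A), bidirectionally versus 0.5% DMSO. HepaRG cultures received compounds in duplicate, top 100 uM with half-log steps, for 48 h in serum-free induction medium.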

[9] = read-out: Cytochrome P450 (CYP24A1), CYP24A1 (gene 1591); test: LTEA_HepaRG_CYP24A1: Life Technologies and Expression Analysis (LTEA) Assay for Cytochrome P450 (CYP24A1) using HepaRG (AID 2283478)
In short: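 mRNA of CYP24A1 quantified by TaqMan qRT-PCR (ACTB/GAPDH/POLR2A normalization) after 48 h chemical exposure of HepaRG cells, top concentration 100 uM, half-log steps, 0.5% DMSO vehicle, duplicates. Curves fitted bidirectionally against DMSO baseline.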

[10] = read-out: Cytochrome P450 (CYP1A2), CYP1A2 (gene 1544); test: LTEA_HepaRG_CYP1A2: Life Technologies and Expression Analysis (LTEA) Assay for Cytochrome P450 (CYP1A2) using HepaRG (AID 2283479)
In short: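 CYP1A2 transcript measured by TaqMan qRT-PCR against three housekeeping genes after 48-hour chemical exposure of HepaRG cells. Eight-point half-log series topping at 100 uM in 0.5% DMSO, duplicates; gain or loss fitted relative to vehicle.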

[11] = read-out: cysteine-aspartic acid protease (CASP8), CASP8 (gene 841); test: LTEA_HepaRG_CASP8: Life Technologies and Expression Analysis (LTEA) Assay for cysteine-aspartic acid protease (CASP8) using HepaRG (AID 2283480)
In short: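 CASP8 transcript measured by TaqMan qRT-PCR with ACTB/GAPDH/POLR2A normalization, after 48 h chemical exposure of HepaRG cells in serum-free induction medium. Eight concentrations, top 100 uM, half-log steps, 0.5% DMSO vehicle; fits in both directions versus DMSO.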

[12] = read-out: Cytochrome P450 (CYP2B6), CYP2B6 (gene 1555); test: LTEA_HepaRG_CYP2B6: Life Technologies and Expression Analysis (LTEA) Assay for Cytochrome P450 (CYP2B6) using HepaRG (AID 2283481)
In short: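 CYP2B6 transcript level quantified by qRT-PCR against three housekeeping genes, fitted bidirectionally relative to DMSO. HepaRG cultures received chemicals for 48 h, 8-point half-log series from 100 uM in 0.5% DMSO, duplicate wells, serum-free induction medium.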

CYP2C8 (gene 1558) = test: LTEA_HepaRG_CYP2C8: Life Technologies and Expression Analysis (LTEA) Assay for CYP2C8 using HepaRG (AID 2283483)
In short: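 CYP2C8 expression measured by TaqMan qRT-PCR and normalized to three housekeeping genes. HepaRG cultures were treated for 48 h with an eight-point half-log series topping at 100 uM, vehicle 0.5% DMSO, duplicates; fitted both directions against DMSO.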

CYP2C9 (gene 1559) = test: LTEA_HepaRG_CYP2C9: Life Technologies and Expression Analysis (LTEA) Assay for CYP2C9 using HepaRG (AID 2283484)
In short: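 CYP2C9 transcript level, quantified by TaqMan qRT-PCR against three housekeeping genes, was fitted bidirectionally relative to 0.5% DMSO. HepaRG cultures were treated 48 h, in duplicate, at eight half-log concentrations topping at 100 uM.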

CYP2E1 (gene 1571) = test: LTEA_HepaRG_CYP2E1: Life Technologies and Expression Analysis (LTEA) Assay for CYP2E1 using HepaRG (AID 2283485)
In short: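 Assay uses 48 h exposure of HepaRG hepatic cells, eight concentrations to 100 uM. Expression of CYP2E1 is quantified by TaqMan qRT-PCR with ACTB, GAPDH and POLR2A normalization; curves fitted in both directions relative to vehicle.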

CYP4A11 (gene 1579) = test: LTEA_HepaRG_CYP4A11: Life Technologies and Expression Analysis (LTEA) Assay for CYP4A11 using HepaRG (AID 2283486)
In short: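 Readout is CYP4A11 transcript level by qRT-PCR, normalized to three housekeeping genes and fitted bidirectionally against 0.5% DMSO. Human HepaRG cells were treated 48 h, in duplicate, with an 8-point half-log series topping at 100 uM.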

Measured: AC50

Apoptosis regulator Bcl-2 (Homo sapiens), sequence (P10415 whole entry, looked up): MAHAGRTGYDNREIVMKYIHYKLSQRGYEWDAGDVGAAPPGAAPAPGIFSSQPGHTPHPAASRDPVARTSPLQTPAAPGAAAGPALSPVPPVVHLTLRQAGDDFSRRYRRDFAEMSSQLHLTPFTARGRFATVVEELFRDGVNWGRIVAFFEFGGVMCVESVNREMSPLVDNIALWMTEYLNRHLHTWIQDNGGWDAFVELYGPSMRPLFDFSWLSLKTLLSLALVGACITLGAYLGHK

O=C(NC(=O)c1cc(F)c(F)cc1Cl)Nc1cc(F)ccc1N1CCC(C(=O)O)CC1
active: CYP2E1 (gene 1571) 10.3 µM | CYP4A11 (gene 1579) 6.34 µM
inactive: all other assays above

C1CC2OC2CC1C1CO1 (centres undefined)
active: [12] 7.5 µM
not listed: CYP2E1 (gene 1571)
inactive: all other assays above

CCNc1nc(NC(C)C)nc(SC)n1
active: [2] 17.9 µM | [6] 50 µM | [12] 1.11 µM | CYP4A11 (gene 1579) 50 µM
not listed: CYP2E1 (gene 1571)
inactive: all other assays above

CC(c1ccc(O)cc1)(c1ccc(O)cc1)c1ccc(O)cc1
active: [1] 70.5 µM | [2] 0.895 µM | [5] 75.7 µM | BCL2L11 (gene 10018) 82.2 µM | [8] 3.86 µM | Caspase-3 (Homo sapiens) 87.5 µM | [10] 21.8 µM | [12] 31.3 µM | CYP2C9 (gene 1559) 50 µM
inactive: [3] | [4] | [6] | [7] | [9] | [11] | CYP2C8 (gene 1558) | CYP4A11 (gene 1579)

CCCN(CCC)N=O
active: [12] 11 µM
inactive: all other assays above

CC(C)(c1ccccc1)c1ccc(O)cc1
active: [6] 77.8 µM | [10] 75.5 µM | [12] 11.8 µM
not listed: CYP4A11 (gene 1579)
inactive: all other assays above
